Laboratory results as given in PubChem BioAssay AID1159580 (chemical genetic matrix, 2015).
“And” between values parts separate entries of the source, which are not always exact repeats. Equal values may be shown once. The campaign covered roughly 5,500 compounds. About 2,000 (36%) were called active. Another 18% or so got no clear call; they are omitted. Rule as the data show it: active = normalized growth mostly below about 0.91 (no sharp cut-off); inconclusive = no clear call, values can overlap the other calls; inactive = mostly above about 0.92. This is one part of the list.

Experiment: chemical genetic growth profiling, strain panel (AID 1159580);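 also: tested at 20 µM; growth read once vehicle control cultures reached saturation at 30 °C; 1 = growth at the plate median or of vehicle wells; lower values mean less growth of the strain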
Details: S. cerevisiae deletion strains, growth OD

Measured: normalized growth

C=C1c2cccc(O)c2C(O)=C2C(=O)[C@]3(O)C(O)=C(C(N)=O)C(=O)[C@@H](N(C)C)[C@@H]3[C@@H](O)[C@H]12
inactive: locus YAL013W, strain DEP1, hits give low values 0.997 | locus YAL021C, strain ccr4, hits give low values 1.02 | locus YAL026C, strain drs2, hits give low values 1.01 | locus YAL030W, strain snc1, hits give low values 1.01 | locus YBL061C, strain skt5, hits give low values 1.01 | locus YBR009C, strain hhf1, hits give low values 1 | locus YBR021W, strain FUR4, hits give low values 1.01 | locus YBR023C, strain chs3, hits give low values 1 | locus YBR171W, strain sec66, hits give low values 1.02 | locus YBR229C, strain ROT2, hits give low values 0.987 | locus YBR231C, strain swc5, hits give low values 1.02 | locus YBR279W, strain paf1, hits give low values 1.01 | locus YCL011C, strain gbp2, hits give low values 1.01 | locus YCL016C, strain dcc1, hits give low values 1.02 | locus YCL029C, strain bik1, hits give low values 0.965 | locus YCL061C, strain MRC1, hits give low values 1.02 | locus YCL069W, strain vba3, hits give low values 1.01 | locus YCR088W, strain abp1, hits give low values 0.997 | locus YDL005C, strain med2, hits give low values 1.02 | locus YDL035C, strain GPR1, hits give low values 0.98 | locus YDL040C, strain nat1, hits give low values 1.02 | locus YDL074C, strain BRE1, hits give low values 0.962 | locus YDL101C, strain DUN1, hits give low values 0.978 | locus YDL134C, strain PPH21, hits give low values 1.01 | locus YDL185W, strain tfp1, hits give low values 0.925 | locus YDL192W, strain arf1, hits give low values 0.971 | locus YDR001C, strain nth1, hits give low values 1.01 | locus YDR069C, strain doa4, hits give low values 1.01 | locus YDR101C, strain arx1, hits give low values 0.957 | locus YDR137W, strain rgp1, hits give low values 0.927 | locus YDR150W, strain NUM1, hits give low values 0.99 | locus YDR159W, strain sac3, hits give low values 1.01 | locus YDR162C, strain NBP2, hits give low values 0.981 | locus YDR195W, strain ref2 0.997 | locus YDR297W, strain sur2, hits give low values 1.01 | locus YDR318W, strain mcm21, hits give low values 0.975 | locus YDR334W, strain swr1, hits give low values 1.01 | locus YDR335W, strain msn5, hits give low values 1.01 | locus YDR388W, hits give low values 0.991 | locus YDR392W, strain spt3, hits give low values 0.957 | locus YDR502C, strain sam2, hits give low values 1 | locus YEL003W, strain gim4, hits give low values 1 | locus YEL037C, strain rad23, hits give low values 1.01 | locus YEL061C, strain CIN8 (second series), hits give low values 1.01 | locus YEL061C, strain CIN8, hits give low values 0.988 | locus YER015W, strain faa2, hits give low values 0.991 | locus YER016W, strain bim1, hits give low values 0.946 | locus YER110C, hits give low values 0.997 | locus YER111C, strain swi4, hits give low values 1.01 | locus YER155C, strain BEM2 (second series), hits give low values 0.966 | locus YER155C, strain BEM2, hits give low values 1.01 | locus YER167W, strain BCK2, hits give low values 0.992 | locus YFR010W, strain ubp6, hits give low values 1.02 | locus YGL078C, strain dbp3, hits give low values 0.993 | locus YGL086W, strain mad1, hits give low values 0.993 | locus YGL167C, strain pmr1, hits give low values 1.02 | locus YGL173C, strain kem1, hits give low values 1.01 | locus YGL227W, strain vid30, hits give low values 1.01 | locus YGL240W, strain doc1, hits give low values 1.03 | locus YGL248W, strain PDE1, hits give low values 0.979 | locus YGL253W, strain hxk2, hits give low values 1.01 | locus YGR078C, strain PAC10, hits give low values 0.928 | locus YGR135W, strain pre9, hits give low values 0.987 | locus YGR229C, strain SMI1, hits give low values 0.947 | locus YGR252W, strain gcn5, hits give low values 1.11 | locus YHR013C, strain ard1, hits give low values 1.02 | locus YHR027C, strain rpn1, hits give low values 1.01 | locus YHR030C, strain SLT2, hits give low values 0.994 and 0.979 | locus YHR079C, strain IRE1 (second series), hits give low values 0.982 | locus YHR079C, strain IRE1, hits give low values 0.978 | locus YHR094C, strain hxt1, hits give low values 0.992 | locus YHR129C, strain ARP1, hits give low values 0.982 | locus YHR142W, strain chs7, hits give low values 1.05 | locus YHR200W, strain rpn10, hits give low values 0.97 | locus YIL066C, strain RNR3, hits give low values 0.948 | locus YIL073C, strain SPO22, hits give low values 0.945 | locus YIL125W, strain kgd1, hits give low values 0.989 | locus YIR030C, strain dcg1, hits give low values 1 | locus YJL092W, strain hpr5, hits give low values 1.01 | locus YJL095W, strain BCK1 (second series), hits give low values 1.02 | locus YJL095W, strain BCK1, hits give low values 0.899 and 0.972 | locus YJL115W, strain asf1, hits give low values 1.03 | locus YJL129C, strain trk1, hits give low values 1.04 | locus YJL134W, strain LCB3, hits give low values 0.992 | locus YJL154C, strain vps35, hits give low values 1.04 | locus YJL164C, strain tpk1, hits give low values 0.983 | locus YJL166W, strain qcr8, hits give low values 1.02 | locus YJL168C, strain set2, hits give low values 0.982 | locus YJL187C, strain SWE1 (second series), hits give low values 0.929 | locus YJR043C, strain POL32, hits give low values 0.923 | locus YJR066W, strain TOR1, hits give low values 0.913
